Measured values taken from PubChem BioAssay AID463173 (ICCB-Longwood Screening Facility, Harvard Medical School, 2010).
Among all 52,000 compounds or so, about 4,300 (8.3%) were called active. Shown is part of a subset that was picked to be rich in actives. Unmarked numbers belong to inactive results. No stated cut-off is given here; in the data, active means survival mostly below about 52% (no sharp cut-off); inactive means mostly above about 56%.

system: DeltatarO mutant; assay: S. aureus survival, RN4220 and DeltatarO strains – OD600, teichoic acid synthesis inhibitors, primary screen (AID 463173); conditions: S. aureus RN4220 wild type/DeltatarO growth, OD600, 18 h, stronger effect = lower value, screened at 18.75 µg/mL (by protocol)

Structure (SMILES)	survival
CCOC(=O)c1nc(Nc2cccc(C)c2)c2ccccc2n1	75%
Cc1cccc(N2CCN(C(c3nnnn3C3CCCC3)C(C)C)CC2)c1C (stereo unspecified)	79%
Nc1cc(=O)nc(SCC(=O)Nc2ccc(F)cc2)n1-c1cccc(Cl)c1	145%
CCOC(=O)c1cccc(NC(=O)CCn2c(-c3ccc(F)cc3)cc(C(=O)OCC)c2C)c1	76%
CCN(CC)C(=O)Cn1c(=O)n(Cc2ccc(C(=O)NCCc3ccc(OC)c(OC)c3)cc2)c(=O)c2ccccc21	104%
COc1ccc(CNC(=O)c2cnc3sc(N4CCCC4)nn3c2=O)c(OC)c1	70%
CC(C)(C)c1ccc(-c2ncccc2O)cc1	53%
COc1ccc(OC)c(CCNC(=O)c2cnn(-c3ccccc3)c2C2CCN(C(=O)OC(C)(C)C)CC2)c1	73%
Cc1ccc(Cl)cc1NC(=O)c1cc(-c2ccc3c(c2)OCCO3)on1	34% (active)
COc1ccc(-c2cc3nc(-c4ccc(Br)cc4)cc(C(F)(F)F)n3n2)cc1	51%
CC(=O)Nc1cc(-c2nc3ccccc3s2)ccc1C	83%
CCn1c(=O)c2cc(C(=O)NCCc3cccc(C)c3)sc2c2ccccc21	70%
COc1ccc(N(Cc2cccs2)C(=O)COc2ccc(C(C)C)cc2)cc1	80%
CNC(=O)C1CCC(Cn2c(=O)c3sccc3n(CC(=O)Nc3cc(C)cc(C)c3)c2=O)CC1 (stereo unspecified)	70%
CCOC(=O)c1sc2ccccc2c1S(=O)(=O)Nc1ccc(OC)c(Cl)c1	89%
CCc1ccccc1NC(=O)Nc1cc(C(=O)NCc2ccc(C)cc2)ccc1N1CCCC1	113%
CCOC(=O)CC(NC(=O)CCc1c(C)nc2cc(-c3ccccc3)nn2c1C)c1ccc(C)cc1 (stereo unspecified)	109%
CCOC(=O)c1cc(-c2ccc(F)cc2)n(CCC(=O)Nc2nc3cc(C)c(C)cc3s2)c1C	85%
Cc1ccc(CNC(=O)C2CCN(C(=O)N3CC(C)Oc4ccc(Cl)cc43)CC2)cc1 (stereo unspecified)	57%
CCCCN(c1ccccc1)S(=O)(=O)c1cc2c3c(c1)C(C)C(=O)N3CCC2 (stereo unspecified)	69%
COc1ccccc1CCNC(=O)c1cccn1-c1nnc(N2CCCC2)s1	93%
CCOc1ccc(CCNC(=O)CCCn2c(=O)c3cccn3c3cccnc32)cc1OCC	93%
Cc1cc(C)cc(NC(=O)C2CCCN2S(=O)(=O)c2ccc3nc(-c4ccccc4)[nH]c3c2)c1 (stereo unspecified)	38% (active)

Structure (SMILES)	survival
CCc1c(C)c2ccc(O)c(CN3CCN(c4ccccc4)CC3)c2oc1=O	56% (active)
COc1ccc(CCNC(=O)CSc2nc(-c3ccc(F)cc3)cc(C(F)(F)F)n2)cc1OC	77%
O=C(Cc1ccc(Cl)cc1)Nc1ccc2oc(-c3ccccc3F)nc2c1	118%
CC1=C(c2ccc(C(C)C)cc2)S(=O)(=O)N=C1N1CCN(c2ccc(F)cc2)CC1	74%
COc1ccc(CNS(=O)(=O)c2cc(Br)cc3c2N(C(C)=O)C(C)C3)cc1 (stereo unspecified)	131%
CC(C)OCCCNc1ncnc2sc3c(c12)CCCC3	42% (active)
CCCc1nn2c(=O)cc(COC(=O)c3ccc(NC(=O)c4cccs4)cc3)nc2s1	69%
c1ccc2c(c1)nc1n2CCC1	96%
COc1ccc(C)cc1NC(=O)c1ccc(NS(=O)(=O)c2c(C)noc2C)cc1	83%
CCc1ccccc1NC(=O)C1CCN(C2=NS(=O)(=O)C(c3ccc(C)c(C)c3)=C2C)CC1	80%
Cc1ccc2nc(NC(=O)c3cc(=O)c4cc(Cl)ccc4o3)sc2c1	47%
O=C(COc1ccc(F)cc1)NCCc1nc2ccccc2[nH]1	57% (active)
Cc1ccc(C)c(Nc2nc(-c3ccccc3)c3cc(Br)ccc3n2)c1	43% (active)
CC(C)COc1ccc(C(=O)Nc2onc3c2CCCC3)cc1	103%
Cc1ccc(-c2c3c(=O)n(C)c(=O)n(C)c3c3n2-c2ccccc2NC3c2ccc(C)cc2O)cc1 (stereo unspecified)	2% (active)
CCOc1ccc(CCNC(=O)c2cccc(-n3c(C)nc4cccnc43)c2C)cc1	79%
CCc1nn2c(=O)cc(COC(=O)c3ccc4c(c3)OCO4)nc2s1	76%
Cc1ccc(OCCSc2nnc(-c3cccs3)o2)cc1	53%
COc1ccc(C2CC(=O)N(Cc3ccc(F)cc3)c3ccccc3S2)cc1OC (stereo unspecified)	100%
CCOC(=O)c1c(S(=O)(=O)N2CCCC(C(=O)Nc3cccc(C#N)c3)C2)c(C)n(C)c1C (stereo unspecified)	67%
Cn1c(=O)c2sccc2n2c(CCC(=O)N3CCN(c4cccc(Cl)c4)CC3)nnc12	193%
COc1ccc(Br)c(C(=O)Nc2cc3c(cc2N2CCOCC2)n(C)c(=O)n3C)c1	82%
COc1ccc(C)cc1NC(=O)c1ccc2c(SCC(=O)O)c3c(nc2c1)CCCC3	77%

Structure (SMILES)	survival
Cc1oc(-c2ccccc2Cl)nc1CS(=O)(=O)CC(=O)NC(C)c1ccccc1 (stereo unspecified)	63%
Cc1ccc2c(c1)C(=O)C(=O)N2Cc1ccc(OCCC(C)C)cc1	93%
C=CCc1c(C)nc2nc(SCC(=O)Nc3cccc(Cl)c3)nn2c1C	102%
CCCCOc1ccc(Cn2c(=O)oc3ccc(C)cc32)cc1OC	36% (active)
COc1cc2c(cc1OC)C(c1ccc(Cl)cc1)N(c1ccc(C)c(F)c1)C(=O)C2 (stereo unspecified)	42% (active)
O=C(O)c1cc2ccccc2[nH]c1=O	107%
CCCN1C(=O)c2oc3cc(C)cc(C)c3c(=O)c2C1c1ccc(F)cc1 (stereo unspecified)	49% (active)
Cc1c(Cl)cccc1-n1ncc(C(=O)Nc2ccc(Br)cc2F)c1C1CCNCC1	87%
CC(C)OCCCn1c(SCC(=O)c2ccccc2)nc2c(sc3ccccc32)c1=O	88%
Cc1ccc2[nH]cc(S(=O)(=O)c3ccc(C)c(C)c3)c(=O)c2c1	81%
O=C(NCCc1ccc(Cl)cc1)c1ccc2c(c1)N(Cc1ccccc1)CCS2	102%
CCOC(=O)CNC(=O)Nc1cc(C(=O)NCc2cccc(F)c2)ccc1N1CCCC1	74%
COCCn1c(SCC(=O)c2c(C)[nH]c3ccccc23)nc2cc(C(=O)NC(C)C)ccc2c1=O	68%
CCOC(=O)C1CCC(CN(Cc2ccc(OC)cc2)S(=O)(=O)c2ccc(F)c(C(=O)Nc3c(C)cccc3C)c2)CC1 (stereo unspecified)	83%
COc1ccccc1Nc1nc(Nc2cccc(C(F)(F)F)c2)nc(N2CCOCC2)n1	73%
COc1cc(OC)c(NC(=O)CCCn2nc(C)c3c(C)n(-c4ccccc4)nc3c2=O)cc1Cl	32% (active)
CC1CCN(C(=O)CSc2nc3c([nH]c4ccccc43)c(=O)n2-c2ccccc2)CC1	75%
Fc1ccc(CNc2cc(-c3ccccc3)nc3nncn23)cc1	17% (active)
COc1ccc(OCCCn2c(C3CC(=O)N(c4ccc(F)cc4)C3)nc3ccccc32)cc1 (stereo unspecified)	66%
Cc1cccc(-c2noc(-c3ccccc3OCC(=O)Nc3ccc([N+](=O)[O-])cc3)n2)c1	50%
COc1cccc(C(=O)Nc2nnc(S(=O)(=O)N3CCCc4ccccc43)s2)c1	18% (active)
Cn1c(=O)c2c(-c3ccc(Cl)cc3)n(Cc3ccc(Cl)cc3)cc2n(C)c1=O	56%
Cc1ccc(C)c(CSc2cn(CCNC(=O)c3ccccc3F)c3ccccc23)c1	35% (active)

Structure (SMILES)	survival
CCCSc1ncc(Cl)c(C(=O)Nc2sc3c(c2C(N)=O)CCCC3)n1	46% (active)
CCc1ccc(-c2nc(CS(=O)CC(=O)NCCc3ccc(C)cc3)c(C)o2)cc1 (stereo unspecified)	89%
COC(=O)c1ccc(NC(=O)CSc2n[nH]c(-c3ccccc3)n2)cc1	88%
CCCN(C(=O)c1cc2c(=O)oc3ccccc3c2s1)c1ccc(CC)cc1	31% (active)
CSc1cccc(NC(=O)Cn2ncn3c(cc4ccccc43)c2=O)c1	65%
COc1ccc2oc(=O)cc(CN3CCN(C(=O)c4ccccc4Br)CC3)c2c1	44% (active)
COc1ccc(-c2ccc(CCC(=O)O)n2-c2ccccc2C(F)(F)F)cc1	116%
CCOc1ccc(-n2c(=O)c3c4c(sc3n(CC(=O)NC(C)CC)c2=O)CCC4)cc1 (stereo unspecified)	142%
CCC(C(=O)N(C)Cc1ccccc1)n1nc(C)c2sc3ccccc3c2c1=O (stereo unspecified)	66%
Cc1ccc(Cl)cc1-n1ncc2c(NCCc3ccccc3)ncnc21	60%
COc1cccc([C@H]2Nc3ccc(S(=O)(=O)Nc4cc(C)ccc4C)cc3[C@H]3C=CC[C@H]32)c1	52%
O=C(NC1CCCCC1)C1OC(c2ccccc2)OC1C(=O)NC1CCCCC1 (stereo unspecified)	86%
CCC(C)NC(=O)c1sc2nc3n(c(=O)c2c1C)CCC3 (stereo unspecified)	93%
CCOc1ccc(NC(=O)Cn2cc(C(=O)c3ccccc3)c(=O)c3cc4c(cc32)OCCO4)cc1	73%
COc1ccc(N2CC(NC(=O)C(c3ccccc3)c3ccccc3)CC2=O)cc1OC (stereo unspecified)	90%
COc1ccc(C2CC(=O)c3c([nH]c(C(=O)OCCOc4ccccc4)c3C)C2)cc1OC (stereo unspecified)	99%
Cc1ccccc1CSc1nc2cc(C(=O)NC3CCCC3)ccc2c(=O)n1Cc1ccccc1	107%
CCOC(=O)c1c(C)oc2nc(C)nc(N3CCN(c4ccccc4)CC3)c12	83%
N=C(N=Nc1c(O)n(Cc2ccccc2)c2ccccc12)SCC(=O)Nc1ccccc1	23% (active)
CCc1ccc(NC(=O)CN2C(=O)C3(SCC(=O)N3c3ccccc3)c3ccccc32)cc1 (stereo unspecified)	129%
CCOC(=O)c1ccc(NS(=O)(=O)c2ccc(Br)s2)cc1	38% (active)
COc1ccc(-c2noc(CN(C)S(=O)(=O)c3c(C)cc(C)cc3C)n2)cc1OC	45%
